This passage reports cell viability results from the supplement of paper PMC8699584.

In one experiment the test system is Molm13. The experiment can be described thus: cell viability relative to DMSO control (bortezomib = 0%); higher = less growth inhibition. To be noted: 10 nM; 72 h. Summed up: (§1)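 In duplicate runs, a library of 679 approved and investigational compounds in 384-well plates received acute myeloid leukemia cells at 1000 cells per well in 50 µL, with each compound at a single 10 nM dose for 72 h. CellTiter-Glo luminescence, read on an EnVision reader, served as the viability measure. Each plate was normalized by linear regression between DMSO-treated cells (100%) and positive-control-treated cells (0%).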

The test system of a further experiment is Mv4-11. Described as above. To be noted: 10 nM; 72 h. Summed up: as §1

SMILES strings stand for the structures. Counter-ions that a name gives are not always drawn. ± gives the standard deviation of the averaged measurements.

Turning to `O=Nc1c(-c2c(O)[nH]c3ccccc23)[nH]c2ccccc12` [Indirubin-3'-monoxime], the cell viability with Molm13 was determined as 88 ± 13%; with Mv4-11, 80.7 ± 4.5%.
Taken in the same sequence, the figures for `NC(=O)Nc1cc(-c2cccc(F)c2)sc1C(=O)N[C@H]1CCCNC1` were -11.2 ± 3.9% and -9.83 ± 4.2%.
For `CCN(CC)CCNC(=O)c1c(C)[nH]c(/C=C2\C(=O)Nc3ccc(F)cc32)c1C` [Sunitinib] the same measures were 111 ± 26% and 117 ± 4.9%.
For `CCC[C@H](NC(=O)/C(C#N)=C/c1cccc(Br)n1)c1ccccc1` the same measures were 132 ± 32% and 115 ± 11%.
`CC(=O)c1c(C)c2cnc(Nc3ccc(N4CCNCC4)cn3)nc2n(C2CCCC2)c1=O` [Palbociclib]: the cell viability was found to be 90.4 ± 13% in the experiment on Molm13 and 113 ± 9.9% with Mv4-11.
For `CCN(CC)CC(=O)Nc1c(C)cccc1C` [Lidocaine Hydrochloride hydrate], the results for the cell viability with Molm13 and in the experiment with Mv4-11 were 111 ± 18% and 113 ± 8.3%, respectively.
For `Cc1cc(F)c(Nc2ncnc3cc(OCc4ccccc4)ccc23)cc1O` the same measures were 103 ± 1.4% and 118 ± 11%.
Take `Cn1cc(-c2ccc3ncc(Cc4ccc5ncccc5c4)n3n2)cn1`: the cell viability with Molm13 is 100 ± 16%; in the experiment with Mv4-11 it was 119 ± 16%.
With `COc1cc(Nc2nc3ccccc3nc2NS(=O)(=O)c2ccc(NC(=O)c3ccc(C)c(OC)c3)cc2)cc(OC)c1`, the cell viability with Molm13 was 107 ± 25%; in the experiment on Mv4-11 it was 116.8 ± 0.41%.
Taken in the same sequence, the figures for `COc1cc2ncc(-c3ccccc3)nc2cc1OC` were 101 ± 4.1% and 113 ± 9.7%.
Turning to `CC[C@H](CO)Nc1nc(NCc2ccccc2)c2ncn(C(C)C)c2n1` [(R)-Roscovitine], the cell viability in the experiment with Molm13 was found to be 105 ± 9.1%; in the experiment with Mv4-11, 103 ± 15%.
For the compound `CC(C)(C)c1nc(-c2cccc(NS(=O)(=O)c3c(F)cccc3F)c2F)c(-c2ccnc(N)n2)s1`, the cell viability in the experiment on Molm13 was 98.4 ± 6.6%; in the experiment on Mv4-11, 124 ± 2.6%.
Taken in the same sequence, the figures for `COc1cc2nccc(Oc3ccc(NC(=O)C4(C(=O)Nc5ccc(F)cc5)CC4)cc3)c2cc1OC` were 29.6 ± 16% and 44.5 ± 3.8%.
In the case of `N#CC(c1ccnc(OCc2ccc(CN3CCOCC3)cc2)n1)c1nc2ccccc2s1` (stereo unspecified), the cell viability in the experiment on Molm13 was 107 ± 20%; with Mv4-11, 109 ± 11%.
Taken in the same sequence, the figures for `CCCN(CCC)C(=O)C(CCC(=O)O)NC(=O)c1ccccc1` (stereo unspecified) [Proglumide] were 100 ± 3% and 106 ± 24%.
Taken in the same sequence, the figures for `S=C(NCc1ccc2c(c1)OCO2)N1CCN(c2ncnc3c2oc2ccccc23)CC1` [Amuvatinib(MP470)] were 101 ± 10% and 103 ± 15%.
For `COC(=O)Nc1nc2cc(C(=O)c3cccs3)ccc2[nH]1` [Nocodazole], the cell viability amounted to 112.8 ± 0.63% with Molm13 and 105.5 ± 0.46% in the experiment with Mv4-11.
Taken in the same sequence, the figures for `CCCCCCCCCCCCCCCCCCOP(=O)([O-])OC1CC[N+](C)(C)CC1` [Perifosine (KRX-0401)] were 93.8 ± 14% and 110 ± 5.1%.
Turning to `CC(C)c1[nH]nc(Cl)c1-c1ccnc(Nc2ccc(N3CCC(N(C)C)CC3)cn2)n1`, the cell viability in the experiment on Molm13 came to 115 ± 1.8%; with Mv4-11, 112 ± 9.6%.
With `C[C@@H]1O[C@@H](Oc2c(-c3cc(O)c(O)c(O)c3)oc3cc(O)cc(O)c3c2=O)[C@H](O)[C@H](O)[C@H]1O` [Myricetrin], the cell viability in the experiment with Molm13 amounted to 89.1 ± 14%; with Mv4-11 it was 112 ± 35%.
For `CS(=O)(=O)CCNCc1ccc(-c2ccc3ncnc(Nc4ccc(OCc5cccc(F)c5)c(Cl)c4)c3c2)o1` [Lapatinib ditosylate monohydrate] the same measures were 137 ± 32% and 108 ± 17%.
For `Cc1ccc(NC(=O)c2cccc(N(C)C)c2)cc1NC(=O)c1ccc(O)cc1`, the cell viability in the experiment with Molm13 amounted to 94.6 ± 6%; with Mv4-11, 103 ± 5.7%.
Taken in the same sequence, the figures for `N#CCC(C1CCCC1)n1cc(-c2ncnc3[nH]ccc23)cn1` (stereo unspecified) were 112 ± 15% and 113 ± 13%.
`Nc1ncnc2c1c(-c1cccc(OCc3ccccc3)c1)cn2C1CC(CN2CCC2)C1` (stereo unspecified) [NVP-AEW541 (hydrochloride)]: the figures for the cell viability with Molm13 and in the experiment on Mv4-11 were 110 ± 11% and 90.7 ± 25%, respectively.
Taken in the same sequence, the figures for `CNC(=O)c1ccccc1Sc1ccc2c(/C=C/c3ccccn3)n[nH]c2c1` [Axitinib] were 120 ± 7% and 118 ± 10%.
For `O=C(Nc1cccc(Nc2ncc(Br)c(NCCc3cnc[nH]3)n2)c1)N1CCCC1` the same measures were 73 ± 3.7% and 81.16 ± 0.49%.
Taken in the same sequence, the figures for `Cc1cnc(Nc2ccc(OCCN3CCCC3)cc2)nc1Nc1cccc(S(=O)(=O)NC(C)(C)C)c1` were 86.3 ± 1.3% and 92.97 ± 0.82%.
Regarding `NC(=O)c1ncn([C@@H]2O[C@H](CO)[C@@H](O)[C@H]2O)c1N` [AICAR (Acadesine)], the cell viability in the experiment on Molm13 is 110 ± 7.6%; in the experiment on Mv4-11, 111 ± 9.2%.
With `COc1ccc2c3n(c(=NC(=O)c4cccnc4)nc2c1OC)CCN3`, the figures for the cell viability in the experiment with Molm13 and in the experiment with Mv4-11 were 88.7 ± 7% and 102 ± 2.9%, respectively.
In the case of `COc1cc2c(cc1OC)-c1[nH]nc(Nc3cccc(F)c3)c1C2`, the cell viability was determined as 120 ± 23% in the experiment on Molm13 and 116 ± 26% in the experiment on Mv4-11.
Taken in the same sequence, the figures for `O=C(Nc1nc2ccc(NC(=O)C34CC5CC(CC(C5)C3)C4)cc2s1)c1ccccc1` were 117 ± 12% and 101 ± 8.4%.
Regarding `Cc1cccc(CC(=O)N2CCc3c2ccc(-c2cn(C)c4ncnc(N)c24)c3F)n1`, the results for the cell viability in the experiment with Molm13 and in the experiment with Mv4-11 were 114 ± 3.6% and 119 ± 22%, respectively.
For `COc1ncc(-c2ccc3nccc(-c4ccnnc4)c3c2)cc1NS(=O)(=O)c1ccc(F)cc1F` the same measures were 61.5 ± 19% and 76.1 ± 1.9%.
Taken in the same sequence, the figures for `Cc1nc(-c2cn3c(n2)-c2ccc(-c4cnn(C(C)(C)C(N)=O)c4)cc2OCC3)n(C(C)C)n1` were 94.6 ± 8.3% and 123 ± 5.4%.
Regarding `O=C1Cc2c([nH]c3ccc(Br)cc23)-c2ccccc2N1` [KenPaullone], the cell viability in the experiment with Molm13 stood at 91.6 ± 2.8%; in the experiment on Mv4-11, 95.2 ± 16%.
Taken in the same sequence, the figures for `CNC(=O)c1cc(Oc2ccc(NC(=O)Nc3ccc(Cl)c(C(F)(F)F)c3)c(F)c2)ccn1` [Regorafenib (BAY 73-4506)] were 101 ± 7.3% and 110.3 ± 0.69%.
Consider `CNC(=O)c1ccccc1Nc1cc(Nc2ccc(N3CCOCC3)cc2OC)ncc1C(F)(F)F`, for which the cell viability was determined as 105 ± 16% in the experiment on Molm13 and 109 ± 25% in the experiment on Mv4-11.
For `CNC(=O)c1c(C)oc2cc(Oc3ncnc4cc(OC)c(OC)cc34)ccc12` [Fruquintinib] the same measures were 103 ± 25% and 106 ± 2.8%.

As a reminder, the cell viability is a read-out of living cells in per cent, often relative to untreated cells.
